This is part of a sample that, as a whole, favours compounds with a hit. Of some 83,000 tested, about 20% had one in any assay.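 The endpoint reported here, percent growth, reads 100 for growth as untreated, 0 for no net growth and -100 for all cells dead.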 Values without a mark were called inactive. Active and inactive are the calls of the source. The calls were made as follows: active = growth percent below 10; inactive = the rest.

In this assay the test system is MDA-MB-468 breast. Briefly: NCI-60 one-dose screen, 48 h (100 = growth as untreated, 0 = no growth, -100 = all killed). To be noted: 10 µM unless noted.
Turning to `CC1CCCCC[N+]12CCCC2` (stereo not given), the growth was 99.4%.

With `Cc1ccc(/C=C2\C(=O)N(C)c3ccc(S(=O)(=O)Nc4ccc(C(C)(C)C)cc4)cc32)s1`, the growth was 41.8%.

Regarding `Nc1nc(Nc2ccccc2SSc2ccccc2Nc2nc(N)nc(C(Cl)(Cl)Cl)n2)nc(C(Cl)(Cl)Cl)n1`, the growth was 86.6%.

Take `CN(C)CCOC(=O)Nc1nc2ccc(Sc3ccccc3)cc2[nH]1`: the growth was 2.02% (active).

Regarding `O=S(=O)(NCCNc1nccc(-n2cnc3ccccc32)n1)c1ccc(Br)cc1`, the growth was 84%.

On to `N#CC(C(=O)/C(=N/NC(=O)c1ccccc1O)C(C#N)c1ccccc1)c1ccccc1` (stereo not given), for which the growth was 67.1%.

As for `Cc1c(C(=O)OCCO)cc(-c2ccc(Cl)cc2)n1-c1ccc(Cl)cc1Cl`, the growth was 56.5%.

On to `CCOC(=O)C1=C(COCCN)NC(C)=C(C(=O)OC)C1c1ccccc1Cl` (stereo not given), for which the growth is 17%.

On to `COc1cc2cc(NCc3cccc(Cl)c3)nc(C)c2cc1OC`, for which the growth is 46.6%.

With `O=C(OCc1ccc2cccc(O)c2n1)N1CCN(C(=O)c2cc3cc(F)ccc3[nH]2)CC1`, the growth was -59.2% (active).

Take `Cc1ccc(S(=O)(=O)Nc2cc(Sc3ccccc3)c(O)c3ccccc23)cc1`: the growth was -53.9% (active).

In the case of `O=C(N=c1n(-c2ccccc2)nc2n1CCN2C1=NCCN1)c1ccc(Cl)cc1`, the growth was 50.3%.

On to `COc1cc(/C=C\c2cc(OC)c(OC)c(OC)c2)cc(N)c1OC`, for which the growth was 58.4%.

For `O=C(CNC1CCCCC1)Nc1ccc(-c2nc3ccccc3s2)cc1`, the growth was 35.9%.

In the case of `COc1ccc2nc(C)cc(Nc3ccc(Cl)cc3)c2c1`, the growth was 87.2%.

For the compound `O=C1N=c2ccccc2=C1c1sc(=Nc2ccccc2)n(Nc2ccccc2)c1O`, the growth is 123%.

For the compound `C/C(=N\NC(N)=O)c1c(O)sc(=O)[nH]c1=O`, the growth is 97.4%.

`CCOC(=O)c1sc2ncc(-c3ccc(C)cc3)n2c1C`: the growth is 102%.

Consider `COC(=O)c1ccc(C2Nc3ccc(S(=O)(=O)Nc4ccc(C)c(C)c4)cc3C3OCCC23)cc1` (stereo not given), for which the growth is 54.7%.

In the case of `CONC1=Nc2cc(NC(N)=NCc3ccccc3)c(N(C)C3CCCCC3)cc2OC1`, the growth was -23.4% (active).

For the compound `O=C1/C(=C/c2ccccn2)NC(=S)N1c1ccccc1Cl`, the growth is 36%.

In the case of `C=C1CC2(OC1=O)C(=O)Nc1ccccc12` (stereo not given), the growth was -11.5% (active).

Consider `Cc1nc(-c2cn3c(n2)-c2ccc(-c4cnn(C(C)(C)C(N)=O)c4)cc2OCC3)n(C(C)C)n1`, for which the growth was -20.6% (active).

As to `C1Cc2onc(-c3noc4c3CCC4)c2C1`, the growth was 110%.

As for `O=C1c2ccccc2C(=O)c2c1c(C(=O)NCc1ccccc1)c1ccccn21`, the growth was 101%.

For the compound `COc1c(N2CC3CCCN(C(C)=O)C3C2)c(F)cc2c(=O)c(C(=O)N[C@H]3C(O)[C@@H](O)C(CO)O[C@H]3O)cn(C3CC3)c12` (stereo not given in full), the growth is 98%.

With `CC1CCc2c(C(=O)Nc3ncc(Cc4cccc([N+](=O)[O-])c4)s3)csc2C1` (stereo not given), the growth was 12.3%.

Consider `CC(C)CCSc1nc(NNC(N)=O)c(C#N)c(-c2ccccc2)n1`, for which the growth is 108%.

`c1ccc([P+](CCCc2n(Cc3ccc4ccccc4c3)c3ccccc3[n+]2Cc2ccc3ccccc3c2)(c2ccccc2)c2ccccc2)cc1`: the growth was 34.5%.

Consider `C=CCCCCOc1cccc(/C=C2\N=C3SCCCN3C2=O)c1`, for which the growth is 89%.

On to `Cc1cccc(C)c1NC(=O)c1sc2nc3c(cc2c1N)C(=O)CCC3`, for which the growth was 34.3%.

As to `O=C(CSc1nnc(-c2cc(-c3ccccc3)nc3ccccc23)n1-c1ccccc1)Nc1ccc(C(=O)/C=C/c2ccc(Cl)cc2)cc1`, the growth is 88.9%.

Regarding `Ic1ccccc1I`, the growth was 98.9%.

Consider `COc1ccc(C/C(C)=C(\c2ccc(O)cc2)c2ccc(OCCN3CCCC3)cc2)cc1`, for which the growth is 124%.

Turning to `CCN1CCN(CC(=O)Nc2nc3ccc(NCc4ccc(C)cc4)cc3s2)CC1`, the growth was 68.2%.

In the case of `CCOc1ccc(-n2nc(C(=O)NCc3ccccc3OC)nc2-c2cc(OC)c(OC)c(OC)c2)cc1`, the growth is 72.4%.

Regarding `CCN1C(=S)N(CC)C2C1NC(=S)N2/N=C/C=C/c1ccccc1` (stereo not given), the growth is 2.3% (active).

On to `Nc1nc2c([nH]1)c1[nH]c3ccccc3c1c1[nH]c3ccccc3c21`, for which the growth was -57.2% (active).

As to `O=C(CC(c1ccccc1)N1CCOCC1)c1ccccc1` (stereo not given), the growth is 73.4%.

As for `O=C(Nc1cccc2[nH]c(C(F)(F)F)nc12)c1cc(Cl)ccc1Cl`, the growth is 15.1%.

The record behind these values is PubChem BioAssay (NCI).
